Results taken from the supplement of paper PMC12067093, “Discovery and optimisation of a covalent ligand for TRIM25 and its application to targeted protein ubiquitination” (Chemical Science, 2025).
Of roughly 21,000 targets only a part is listed; those with the largest changes were picked by preference.

Compound: Cc1cc(ccc1-c1ccccc1)C(=O)N1CCCN(CC1)C(=O)CCl [compound 10]
Assay: probe-labelled cysteine peptide fold change vs DMSO (competition) (log2 fold change); higher = less target engagement (more negative = stronger competition)
Conditions: THP-1, incubation time: 4 h
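Note: competitive profiling in live THP-1 cells: cysteine peptides tagged with an iodoacetamide desthiobiotin (IA-DTB) probe, intensity after compound treatment relative to DMSO-treated cells.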

GPAA1_O43292_266_GGLLCTLQGK (UniProt O43292)
probe-labelled cysteine peptide fold change (10 µM): -0.168 | probe-labelled cysteine peptide fold change (50 µM): -0.0244

HBS1L_Q9Y450_84_LYSCLDHMR (UniProt Q9Y450)
probe-labelled cysteine peptide fold change (10 µM): 0.0793 | probe-labelled cysteine peptide fold change (50 µM): -0.0662

FHOD1_Q9Y613_43_APTCSLDGALPLGAQIPAVHR (UniProt Q9Y613)
probe-labelled cysteine peptide fold change (10 µM): -0.105 | probe-labelled cysteine peptide fold change (50 µM): 0.425

GNB1_P62873_294_LLLAGYDDFNCNVWDALK (UniProt P62873)
probe-labelled cysteine peptide fold change (10 µM): 0.0699 | probe-labelled cysteine peptide fold change (50 µM): 0.17

GATD1_Q8NB37_94_YHALLIPSCPGALTDLASSGSLAR (UniProt Q8NB37)
probe-labelled cysteine peptide fold change (10 µM): 0.0159 | probe-labelled cysteine peptide fold change (50 µM): -0.00276

GPATCH1_Q9BRR8_485_AQLSPAAAAGHCSWNMALGGGTATLK (UniProt Q9BRR8)
probe-labelled cysteine peptide fold change (10 µM): -0.0776 | probe-labelled cysteine peptide fold change (50 µM): -1.25

HDAC8_Q9BY41_153_KDEASGFCYLNDAVLGILR (UniProt Q9BY41)
probe-labelled cysteine peptide fold change (10 µM): -0.0393 | probe-labelled cysteine peptide fold change (50 µM): 0.0564

GLRX_P35754_26_VVVFIKPTCPYCR (UniProt P35754)
probe-labelled cysteine peptide fold change (10 µM): -1.05 | probe-labelled cysteine peptide fold change (50 µM): -3.44

HINT3_Q9NQE9_66+73_QDPGTELLHCENEDLICFK (UniProt Q9NQE9)
probe-labelled cysteine peptide fold change (10 µM): -0.386 | probe-labelled cysteine peptide fold change (50 µM): -0.532

GIT1_Q9Y2X7_576_KGVSASAVPFTPSSPLLSCSQEGSR (UniProt Q9Y2X7)
probe-labelled cysteine peptide fold change (10 µM): -0.316 | probe-labelled cysteine peptide fold change (50 µM): -0.788

FTSJ3_Q8IY81_293_VCCQDIR (UniProt Q8IY81)
probe-labelled cysteine peptide fold change (10 µM): 0.217 | probe-labelled cysteine peptide fold change (50 µM): -0.481

FKBP8_Q14318_274_CLNNLAASQLK (UniProt Q14318)
probe-labelled cysteine peptide fold change (10 µM): 0.0653 | probe-labelled cysteine peptide fold change (50 µM): -0.0462

GOLGA2_Q08379_984_ERPGLGSNPCIPFFYR (UniProt Q08379)
probe-labelled cysteine peptide fold change (10 µM): -0.149 | probe-labelled cysteine peptide fold change (50 µM): -0.0471

HELZ_P42694_100_AVLCCMQLK (UniProt P42694)
probe-labelled cysteine peptide fold change (10 µM): -0.406 | probe-labelled cysteine peptide fold change (50 µM): -1.27

HERC2_O95714_1037_ISSCLDFEQHSR (UniProt O95714)
probe-labelled cysteine peptide fold change (10 µM): 0.0441 | probe-labelled cysteine peptide fold change (50 µM): 0.321

HEATR3_Q7Z4Q2_57_ECACAGLAR (UniProt Q7Z4Q2)
probe-labelled cysteine peptide fold change (10 µM): -1.43 | probe-labelled cysteine peptide fold change (50 µM): -4.94

GLA_P06280_56_FMCNLDCQEEPDSCISEK (UniProt P06280)
probe-labelled cysteine peptide fold change (10 µM): 0.07 | probe-labelled cysteine peptide fold change (50 µM): -0.0872

HAUS6_Q7Z4H7_662_VISDCECVPQK (UniProt Q7Z4H7)
probe-labelled cysteine peptide fold change (10 µM): 0.0385 | probe-labelled cysteine peptide fold change (50 µM): -0.547

GDAP2_Q9NXN4_148_TAAESSLYSCYR (UniProt Q9NXN4)
probe-labelled cysteine peptide fold change (10 µM): -0.0153 | probe-labelled cysteine peptide fold change (50 µM): 0.00868

FGR_P09769_415_LIKDDEYNPCQGSK (UniProt P09769)
probe-labelled cysteine peptide fold change (10 µM): -0.148 | probe-labelled cysteine peptide fold change (50 µM): -0.205

HGS_O14964_212_VCEPCYEQLNR (UniProt O14964)
probe-labelled cysteine peptide fold change (10 µM): 0.0236 | probe-labelled cysteine peptide fold change (50 µM): -0.13

GRN_P28799_178_CITPTGTHPLAK (UniProt P28799)
probe-labelled cysteine peptide fold change (10 µM): -0.279 | probe-labelled cysteine peptide fold change (50 µM): -0.341

FRMD8_Q9BZ67_206_LDSFLPAHLCK (UniProt Q9BZ67)
probe-labelled cysteine peptide fold change (10 µM): -0.0859 | probe-labelled cysteine peptide fold change (50 µM): -0.347

GSK3B_P49841_335_LTPLEACAHSFFDELRDPNVK (UniProt P49841)
probe-labelled cysteine peptide fold change (10 µM): 0.133 | probe-labelled cysteine peptide fold change (50 µM): 0.0393

GALNT7_Q86SF2_545_GFETAYCIDSMGK (UniProt Q86SF2)
probe-labelled cysteine peptide fold change (10 µM): -0.0613 | probe-labelled cysteine peptide fold change (50 µM): 0.095

HDAC6_Q9UBN7_539_PATEAELLTCHSAEYVGHLR (UniProt Q9UBN7)
probe-labelled cysteine peptide fold change (10 µM): -0.137 | probe-labelled cysteine peptide fold change (50 µM): 0.302

HERC4_Q5GLZ8_58+60_HTVFVLDDGTVYTCGCNDLGQLGHEK (UniProt Q5GLZ8)
probe-labelled cysteine peptide fold change (10 µM): -0.0133 | probe-labelled cysteine peptide fold change (50 µM): -1.05

FSCN1_Q16658_226_VAFRDCEGR (UniProt Q16658)
probe-labelled cysteine peptide fold change (10 µM): -0.244 | probe-labelled cysteine peptide fold change (50 µM): -0.563

GABPA_Q06546_69_LQCSLDAHEICLQDIQLDPER (UniProt Q06546)
probe-labelled cysteine peptide fold change (10 µM): 0.331 | probe-labelled cysteine peptide fold change (50 µM): -0.0571

GLOD4_Q9HC38-2_41_VLRHEEFEEGCK (UniProt Q9HC38)
probe-labelled cysteine peptide fold change (10 µM): -0.835 | probe-labelled cysteine peptide fold change (50 µM): -1.19

HDAC10_Q969S8_508_LLCVALGQLDRPPDLAHDGR (UniProt Q969S8)
probe-labelled cysteine peptide fold change (10 µM): 0.15 | probe-labelled cysteine peptide fold change (50 µM): 0.0528

GTF2B_Q00403_34+37_AGDMICPECGLVVGDR (UniProt Q00403)
probe-labelled cysteine peptide fold change (10 µM): 0.105 | probe-labelled cysteine peptide fold change (50 µM): 0.0895
